# Screening data: PubChem, National Center for Advancing Translational Sciences (NCATS)
# NS1 function inh: influenza NS1 inhibition. Potency, µM (doses to about 46.1 µM), inactives show at the highest dose activity, positive = more growth. 270,000 compounds, 0.4% hits; calls by dose curve; also: potency is read from the fitted curve at half-maximal effect; actives are rising curves; nearly all actives have a fitted effect of over 50% in size
#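 Compounds were scored for reversing the slow growth caused by influenza A NS1 in S. cerevisiae, measured by optical density at 600 nm. Assay medium contained 2% galactose at pH 6.0; NS1-free yeast of the same strain were the positive control.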
# Pf growth 48h: inhibits P. falciparum growth in the first generation, 48 h; P. falciparum luciferase growth in erythrocytes, 48 h; Potency, µM (titrated, usually from 28.7 µM), for the others: at the highest dose activity change, negative = inhibition, most hits filed as inhibitors; 310,000 compounds, 5.9% hits; AID 504832; also: potency is read from the fitted curve at half-maximal effect; % is scaled to controls: 0 for no effect and ±100 for the full control effect
#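 Luminescence readout; reporter = integrated firefly luciferase in P. falciparum. RBC culture at 2% hematocrit, 0.1% parasitemia final, 37 C/5% CO2; decreased signal taken as growth inhibition.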
# Pf growth 96h: inhibits malaria parasite growth, 96 h; P. falciparum luciferase reporter growth, 96 h; Potency, µM (top dose mostly 28.7 µM), for the others: at the highest dose activity change, negative = inhibition, hits mostly inhibitors; 320,000 compounds, 6.9% hits; also: potency is read from the fitted curve at half-maximal effect; % is scaled to controls: 0 for no effect and ±100 for the full control effect
#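 Luminescence readout: decreased luciferase signal marks inhibited growth of reporter-expressing P. falciparum in infected red cells (2% hematocrit, 0.05% parasitemia final), exposed to compound two generations (96 h, 37 C, 5% CO2).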
# Cycloheximide cs: counter-screen hit for Shiga toxin inhibitors, cycloheximide | 300,000 compounds, 12% hits | cell reporter, cycloheximide protein synthesis inhibition counterscreen | AID 2314 | max response, %; in the data active = max response mostly above about 13%, no sharp cut-off; inactive = mostly below about 14%; also: read at 38.3 µM for the half of the compounds with a filed dose; 0% is about no effect
# Shiga inhibitor: inhibitors of Shiga toxin in Vero cells. Vero cells, Shiga toxin protein synthesis inhibition reporter. inhibition, % at 38.7 µM. 290,000 compounds, 9.2% hits. AID 2315; in the data active = inhibition mostly above about 28%, no sharp cut-off; inactive = mostly below about 43%; also: 0% is about no effect
# SARS PLpro yeast: blocks SARS-CoV papain-like protease in a yeast assay; AID 485353; Potency, µM (doses to about 32.9 µM), for the others: top-dose activity, positive = growth rescue, actives largely listed as activators; S. cerevisiae expressing SARS-CoV PLpro, growth rescue; 330,000 compounds, 0.19% hits; calls by dose curve; also: potency is read from the fitted curve at half-maximal effect; 0% is about no effect; nearly all actives have a fitted effect of over 55% in size
# An asterisk follows results filed as active; ? = inconclusive; . = no result shown; [ ] = remark or other dose. This is a sample that favours compounds with a hit; in the whole collection about 21% have one here. Unless noted, calls follow the shape of the dose curve; as a rule, active = well fitted inhibition curve with a large enough effect; inconclusive = small, poorly fitted or top-dose-only effect, or another doubt; inactive = no such curve, though single readings can be large or run the other way.
SMILES,NS1 function inh,Pf growth 48h,Pf growth 96h,Cycloheximide cs,Shiga inhibitor,SARS PLpro yeast
O=C(O)c1ccccc1C(=O)Nc1ccc(-n2ccc(C(F)(F)F)n2)cc1,-4%,2%,-2%,-2,2,-2%
Cc1cc(C)c2c(c1)cc(C)c1nnc(SCC(=O)N3CCCc4ccccc43)n12,3%,1%,5.9µM*,-2,-13,-18%
CC1CCCC(NC(=O)c2ccc3c(=O)n(CC4CCCO4)c(=O)[nH]c3c2)C1C (configuration not stated),-8%,2.6µM*,?,2,21,-5%
COC(=O)Cc1c(C)nc2nc(-c3ccc(C)cc3)[nH]n2c1=O,1%,.,15%,-3,-5,15%
Cc1ccc(C(=O)Nc2cnc3ccccn3c2=O)cc1,-49%,205%,.,41*,103*,-15%
CCOC(=O)c1nnn(-c2nonc2N)c1-c1cccc2ccccc12,-69%,3.3µM*,5.2µM*,-2,-13,3%
N=c1ccn(Cc2ccc(Cl)cc2)cc1,1%,1.9µM*,7%,-3,21,-2%
O=C(COC(=O)c1ccccc1NC(=O)c1ccco1)NCC1CCCCC1,2%,.,?,0,18,-12%
CCN1C(=O)[C@H]2[C@@H](c3ccc(C)cc3)N3C(=O)N(c4cccc(C)c4)C(=O)[C@@]3(Cc3ccccc3)[C@H]2C1=O,-22%,?,?,-1,5,9%
CN1C(N)=NC(=O)/C1=C\c1ccc(Br)cc1,4%,1%,-15%,13*,41,6%
Cn1c(=O)c2c(SCc3cccnc3)nc(CC(C)(C)C)nc2n(C)c1=O,-131%,.,?,-1,-15,0%
NS(=O)(=O)c1ccc(NC(=O)C2CCCO2)cc1 (configuration not stated),4%,4%,.,-3,9,7%
CCOC(=O)Cc1csc(NS(=O)(=O)c2ccc(SC)cc2)n1,0%,8%,2%,-2,-12,5%
CCCNC(=O)c1ccc(N2CCC3(CC2)CC(c2ccccc2)=NO3)c(NC(=O)Cc2ccc(F)cc2)c1,?,?,4.7µM*,1,1,-1%
CC1CCN(c2ccc(NC(=O)c3cccnc3Cl)cc2)CC1,?,21%,10µM*,5,-16,0%
CCC(C)c1ccc(OCc2ccc(C(=O)OC)o2)cc1 (configuration not stated),2%,117%,301%,101*,149*,0%
Nc1c(-c2cccc(Cl)c2)cnn1-c1cccc(C(F)(F)F)c1,-122%,34%,66%,31*,58*,-36%
CCOC(=O)C1=C(C)N(C)C(C)=C(C(=O)OCC)C1c1ccccc1,-8%,5.2µM*,?,-2,-13,11%
N/C(=N\OC(=O)c1cccc(Cl)c1)c1ccncc1,4%,-5%,2%,39*,59*,-2%
COc1ccc(CCC(=O)OCC(=O)c2cccc(OC)c2)cc1,.,26%,18%,6,17,-7%
Cc1nc(N2CCC(C)CC2)c2c(C)c(C(=O)Nc3ccccc3C(F)(F)F)sc2n1,2%,-24%,?,-8,-2,0%
COc1ccc(S(=O)(=O)CC2(O)CCN(C(=O)CC(C)C)CC2)cc1,.,9.3µM*,8%,1,-13,1%
C=CC(N)CCC(=O)O (configuration not stated),-12%,0%,21%,.,.,.
O=C(NCc1ccccc1Br)c1ccc2c(c1)OCCO2,-12%,6%,-8%,12,.,-3%
COc1cccc(/C(O)=C/c2nc3ccc(C(=O)NCCc4cccc(C)c4)cc3[nH]c2=O)c1,21%,8.3µM*,-10%,14,-7,7%
SMILES,NS1 function inh,Pf growth 48h,Pf growth 96h,Cycloheximide cs,Shiga inhibitor,SARS PLpro yeast
O=C(COC(=O)C1CCN(S(=O)(=O)c2cccs2)CC1)c1cc2ccccc2o1,21%,?,?,4,-2,2%
CC1CN(C(=O)COC(=O)CSc2ccc([N+](=O)[O-])cc2)CC(C)O1 (configuration not stated),.,4%,10%,.,.,-3%
COCCn1c(C)cc(C(=O)COC(=O)c2ccc(S(=O)(=O)N(C)C)cc2)c1C,.,.,.,.,.,-2%
COc1ccc(-n2nc(C(=O)NCC(=O)N3CCN(Cc4ccccc4)CC3)c3ccccc3c2=O)c(OC)c1,-4%,?,?,0,-7,-2%
O=C(O)CCCNS(=O)(=O)/C=C/c1ccccc1,.,0%,?,-2,-11,4%
N#Cc1ccccc1NC(=S)NC(=O)c1cccs1,-17%,22%,4%,31*,77*,-16%
Oc1c(C(c2ccccc2Cl)N2CCCC2)ccc2cccnc12 (configuration not stated),2%,-54%[1.15 µM],?,-5,17,-5%
CCCCNC(=O)C1CCN(Cc2ccc(OCc3ccccc3)cc2)CC1,-27%,6%,?,26*,63*,-1%
COc1ccc(CN(C)S(=O)(=O)c2ccc3c(c2)OCCO3)cc1,0%,17%,-6%,10,3,-3%
C/C(CC(=O)Nc1ccc(Br)cc1)=N\NC(=O)c1cccc(O)c1,25%,?,?,44*,69*,1%
CC(C)CN1C(=O)N(c2ccc(Cl)cc2)C(C)(O)CC1(C)C (configuration not stated),-2%,15%[0.00184 µM],2%,-8,-6,0%
Cc1nc2c(c(C)nn2-c2ccccc2)c(C)c1CCC(=O)Nc1ccc(CN2CCCC2)cc1,6%,?,2.1µM*,1,-7,-1%
C(#Cc1ccccc1)C[N+]1(CC#Cc2ccccc2)CCCC1,-9%,2.3µM*,?,-1,4,-9%
Cc1ccc(C)c(NCC(=O)c2ccc(Cl)cc2)c1,-10%,?,-9%,-2,11,-2%
NS(=O)(=O)c1ccc(CNc2nc(-c3cccnc3)nc3ccccc23)cc1,?,?,?,-1,-8,1%
COc1ccc(OCC(=O)C2CC2)c(C#N)c1,-4%,1.9µM*,234%,27*,26,0%
O=C(O)CSc1nnc(-c2ccccc2O)n1Cc1ccccc1,2%,21%,1%,-5,2,7%
O=c1c(Cl)c(NCc2ccc(F)cc2)cnn1C12CC3CC(CC(C3)C1)C2,1%,13µM*,28%,-3,-9,-22%
CCOc1cc(N2CCOCC2)c(OCC)cc1NC(=O)CN1CCSC1=O,.,26%,29%,.,.,-8%
COc1cc(NC(=S)Nc2ccc(N(C)C(C)=O)cc2)cc(OC)c1,3%,-5%,-21%,-3,-19,-2%
CCn1c(SCC(=O)N2CCCCC2)nc2c(c1=O)SCC2,-9%,?,?,0,11,0%
N#CCC(=O)N/N=C/c1cccc(Oc2ccccc2)c1,?,247%,-3%,10,2,0%
Cc1noc(C)c1-c1nc(CSc2ccccc2)no1,-5%,39%,31%,21*,29,-1%
O=C(Nc1nc2c(s1)CN(Cc1ccccc1)CC2)C1CCCC1,.,?,?,23*,28,-1%
